ELG1 DNA repair: qHTS screen for small molecules that inhibit ELG1-dependent DNA repair in human embryonic kidney (HEK293T) cells expressing luciferase-tagged ELG1 | HEK293T ELG1-luciferase reporter, luminescence, 16 h; DNA damage induced by 5-fluorouridine | AID 504467, 2011 | Potency, µM (titrated, usually from 46.1 µM), for the others: top-dose activity change, negative = inhibition, most hits filed as inhibitors | actives 2.3% (n = 330,000); also: potency is read from the fitted curve at half-maximal effect; nearly all actives have a fitted effect of over 55% in size
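HEK293T cells expressing luciferase-tagged ELG1 (2,000/well) received 5-Fluorouridine plus compound or DMSO for 16 hr at 37 °C. Luciferase was read by ONE-Glo luminescence after 30 min at room temperature.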
IL1B secr inh: qHTS for Inhibitors of Inflammasome Signaling: IL-1-beta AlphaLISA Primary Screen | actives 4.7% (n = 360,000) | THP-1 LPS/ATP IL-1B secretion, AlphaLISA, 16 h; active compounds read low | activity change, % at 57.5 µM | AID 743279, 2014; in the data active = activity change below about -50%; inconclusive = mostly about -30% to -49%
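Secreted IL-1B measured by AlphaLISA bead assay after 16 h compound exposure of THP-1 cells; compounds (final up to 57.5 uM) added 1 h before LPS (250 ng/mL) and ATP (1.25 mM) stimulation; lower signal means less secretion.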
HT1080 IDH1KD tx: qHTS for induction of synthetic lethality in tumor cells producing 2HG: qHTS for the HT-1080-IDH1KD cell line; HT-1080 IDH1 knockdown viability, ATP luminescence, 48 h; Potency, µM (top dose mostly 46.1 µM), without a hit: top-dose activity, negative = toxicity, hits mostly cytotoxic; actives 2% (n = 360,000); AID 686971, 2013;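 also: potency is read from the fitted curve at half-maximal effect; 0% = DMSO wells and -100% = cell-free medium wells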
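CellTiter-Glo luminescence after 48 h compound exposure at 37 degrees C of IDH1-knockdown HT-1080 cells in 5% FBS RPMI. %Activity scaled between DMSO wells and cell-free media wells, with curves fitted and assigned curve classes.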
TDP1 cell noCPT: qHTS for Inhibitors of human tyrosyl-DNA phosphodiesterase 1 (TDP1): qHTS in cells in absence of CPT. DT40 Tdp1-/- hTDP1 cells, no CPT, ATP luminescence, 48 h. Potency, µM (titrated, usually from 46.2 µM), without a hit: top-dose activity change, negative = growth inhibition, actives largely listed as inhibitors. actives 15% (n = 420,000). AID 686978, 2013; also: potency is read from the fitted curve at half-maximal effect; nearly all actives have a fitted effect of over 55% in size
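Cells were dispensed at 400 per well, compounds added by pin tool, plates incubated ≥48 hr at 37 °C, then CellTiter-Glo added for 30 min at room temperature before luminescence reading. Line: DT40 Tdp1-/- complemented with hTDP1; camptothecin omitted.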
HT1080NT lethal: qHTS for induction of synthetic lethality in tumor cells producing 2HG: qHTS for the HT-1080-NT fibrosarcoma cell line; Potency, µM (highest dose often 46.1 µM), for the others: at the highest dose activity, negative = less viability, usual class: cytotoxic; actives 1.6% (n = 360,000); HT-1080-NT fibrosarcoma viability, CellTiter-Glo ATP luminescence, 48 h;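 also: NT is the 2HG producing partner of a matched IDH1 knockdown line; potency is read from the fitted curve at half-maximal effect; 0% = DMSO-treated cells and -100% = media-only wells without cells; nearly all actives have a fitted effect of over 55% in size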
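A 48-hour cytotoxicity screen used HT-1080-NT cells plated 2 hours before compound delivery. ATP-based CellTiter-Glo luminescence measured viability, normalized to DMSO and no-cell controls.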
TDP1 cell CPT: qHTS for Inhibitors of human tyrosyl-DNA phosphodiesterase 1 (TDP1): qHTS in cells in presence of CPT. chicken DT40 Tdp1-/-;hTDP1 cells + 20 nM CPT, ATP luminescence, 48 h. Potency, µM (titrated, usually from 46.2 µM), without a hit: at the top dose activity change, negative = growth inhibition, most hits filed as inhibitors. actives 12% (n = 420,000); also: potency is read from the fitted curve at half-maximal effect; nearly all actives have a fitted effect of over 55% in size
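Chicken DT40 Tdp1-/- cells stably complemented with human TDP1 were seeded at 400 cells/well in medium containing 20 nM camptothecin, exposed to pin-transferred compounds, and grown at 37 °C for at least 48 hr. Viability was read as ATP luminescence.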
* marks the source's active call; other numbers are inactive results; ? = inconclusive; . = not tested or not shown; [ ] = remark or other dose. In the library only some 19% were active in any assay of this set; here they are far more common. Unless noted, calls follow the shape of the dose curve; as a rule, active = well fitted curve in the direction sought with a large enough effect; inconclusive = small, poorly fitted or top-dose-only effect, or another doubt; inactive = no such curve, though single readings can be large; an effect the other way counts as inactive or inconclusive. Unless noted, % is scaled to controls: 0 for no effect and ±100 for the full control effect.

SMILES | ELG1 DNA repair | IL1B secr inh | HT1080 IDH1KD tx | TDP1 cell noCPT | HT1080NT lethal | TDP1 cell CPT
N[C@H](C(=O)O)[C@@H]1[C@@H](C(=O)O)C1(F)F | . | . | . | -19% | . | -7%
CCC(Sc1nnc(C)c(=O)[nH]1)C(=O)Nc1cccc2ccccc12 (stereo not given) | -1% | 11 | -1% | ? | -1% | -6%
CCOC(=O)C1CCCCN1C(=O)CCc1c(C)nc2cc(-c3ccccc3)nn2c1C (stereo not given) | ? | 38 | 11% | 4.1µM* | 13% | 3.7µM*
CCCCCCCNC(=O)c1ccc(N2CCC3(CC2)OCCO3)c([N+](=O)[O-])c1 | 18µM* | ? | 0% | ? | -1% | ?
CCCn1c(O)c(C=Nc2ccccc2)sc1=S | ? | -9 | -4% | ? | -19% | -5%
CCOC(=O)/C(=N\Nc1cc(Cl)ccc1Cl)N1CCOCC1 | -2% | 3 | -37% | -18% | -7% | -26%
CCOc1cc(CNCc2cc(OC)cc(OC)c2)ccc1OC | 0% | -58* | ? | 8.2µM* | ? | 13µM*
Cc1ccc(/C=C/c2onc(C)c2S(=O)(=O)N2CCC(C(=O)N3CCN(c4ccccc4F)CC3)CC2)cc1 | . | . | . | 2.6µM* | . | 21µM*
CN=c1sc2c(n1C)C(=O)c1ccccc1C2=O | . | ? | ? | 5.8µM* | 18µM* | 4.1µM*
CC1(C)CC(=O)C(C(c2ccc3c(c2)OCO3)C2C(=O)CC(C)(C)CC2=O)C(=O)C1 | . | 30 | 29% | -12% | 16% | -19%
c1ccc(CNc2nc(-c3ccccn3)nc3ccccc23)cc1 | -8% | -71* | ? | 3.7µM* | ? | 3.7µM*
O=C(CCc1ccccc1)N1CCN(Cc2ccc(F)cc2Cl)CC1 | -9% | ? | 0% | -29% | -7% | -2%
Cc1nc(N2CCN(Cc3nc4ccccc4[nH]3)CC2)c2oc3ccccc3c2n1 | ? | ? | ? | 18µM* | -25% | ?
Cc1ccc(/C=C2\SC(=S)N(CCC(=O)N3CCCCC3)C2=O)cc1 | 10% | -9 | 2% | 21µM* | 4% | ?
Cc1ccnc(NCn2nnc3ccccc32)c1 | -2% | 26 | 6% | ? | 1% | 16µM*
O=C(Nc1ccccc1C(=O)NCc1ccccc1)C1=CSCCO1 | 11% | -1 | 6% | -28% | 9% | -8%
Cc1cc(C)cc(C(O)c2ncc(-c3cccc(F)c3)[nH]2)c1 (stereo not given) | . | -16 | -27% | ? | -3% | ?
CCCCC1=CC2=C(c3ccco3)C(=O)C(C)(OC(=O)c3ccc(OC)cc3)C(=O)C2=CN1CCCOC(C)C (stereo not given) | -27% | -14 | 0% | 6.5µM* | 2% | 5.2µM*
Cc1cc(F)ccc1-c1cc(C(=O)NC2CCCCC2)[nH]n1 | . | ? | 0% | -58% | 24% | -55%
CCOC(=O)C1CCCN(C(=O)c2ccc3nc(-c4ccccc4)c(-c4ccccc4)nc3c2)C1 (stereo not given) | -15% | -9 | -2% | 21µM* | 6% | ?
COc1ccccc1C(=O)NC(=S)Nc1cccc2cc(O)ccc12 | . | -85* | ? | -23% | ? | ?
Cc1cccc(NC(=O)c2c(C)cc(C)nc2SCC(=O)c2ccccc2)c1 | . | . | . | 16µM* | . | ?
CC(C(=O)c1ccc(Br)cc1)[n+]1cccc(NC(=O)c2ccccc2)c1 (stereo not given) | 3% | ? | 5% | ? | 1% | ?
COc1ccc(NC(=O)C2=C(C)Nc3c(C(=O)Nc4ccc(C)cc4)cnn3C2c2cccc(Cl)c2)cc1 (stereo not given) | . | . | . | -27% | . | ?
O=C(NN=Cc1ccc2c(c1)CCN2)c1cccs1 | . | -2 | 0% | 15µM* | 4% | ?
SMILES | ELG1 DNA repair | IL1B secr inh | HT1080 IDH1KD tx | TDP1 cell noCPT | HT1080NT lethal | TDP1 cell CPT
COc1ccc(C(=O)Nc2ccc3nc(N4CCCCC4)cc(C)c3c2)c(OC)c1 | -21% | . | . | ? | . | -24%
COc1ccccc1CCNC(=O)c1ccc(NC(=O)CC2SC(N3CCCC3)=NC2=O)cc1 (stereo not given) | 0% | 8 | 7% | -25% | 1% | -17%
CCCn1c(-c2cccs2)nc2ccccc21 | ? | -21 | ? | -30% | -4% | -25%
O=C(Nc1ccc(Nc2ccccc2)cc1)c1ccc(Br)cc1 | -2% | 7 | -9% | -20% | -18% | ?
CCCCNC1=CC(=O)C(NCCCC)=CC1=O | . | -1 | -17% | 16µM* | -22% | 23µM*
COc1cc(OC)cc(-c2sc3ccc(OC)cc3c2-c2ccc(O)cc2)c1 | ? | -9 | ? | ? | ? | ?
CN(C)/C=C1/N=C(c2ccccc2)OC1=O | ? | ? | -4%[9.24 µM] | 3% | -1% | 0%
CCC/C=C1/CCCOC(C(=O)NCc2ccc(S(C)(=O)=O)cc2)(C(F)(F)F)C1 (stereo not given) | . | 6 | 9% | -10% | 11% | 9%
Cc1ccc(C(=O)NCCc2ccc(S(=O)(=O)N3CCCC3)cc2)cc1 | -13% | 0 | -14% | -27% | 10% | -11%
COc1ccc(-c2noc(C3CCCN(C(=O)Nc4ccccc4)C3)n2)cc1 (stereo not given) | 16% | -2 | -2% | ? | -14% | 26µM*
O=C(/C=C/c1ccc2c(c1)OCO2)NCCS(=O)(=O)N1CCN(c2ccccc2)CC1 | . | -15 | 7.3µM* | ? | ? | -29%
OCC[C@@H]1C[C@H](O)[C@@H](O)[C@]2(OCc3ccc4ccccc4c32)O1 | . | 36 | 1% | 5% | 1% | 5%
CCS(=O)(=O)N1N=C(c2cccc(NS(C)(=O)=O)c2)CC1c1ccc(C)cc1 (stereo not given) | -6% | 16 | -19% | -18% | -5% | 10%
CCCC(=O)Nc1cc(-c2nnc3c4ccccc4c(C)nn23)ccc1C | . | . | . | 11% | . | 3%
Cc1cccc(N2C(=O)/C(=C\c3ccc(OC(F)F)cc3)c3ccccc3C2=O)c1 | ? | -17 | -3% | ? | -1% | ?
CCOC(=O)c1ccc(NC(=O)c2ccc(C)c(S(=O)(=O)N3CCOCC3)c2)cc1 | 4.6µM* | -14 | ? | 23µM* | ? | ?
Clc1ccc(CN(Cc2ccccc2)C(c2cccs2)c2nnnn2C2CCCC2)cc1 (stereo not given) | . | -14 | -17% | 15µM* | -16% | 15µM*
COCCn1c(CN2CCN(C(c3ccccc3)c3ccccc3)CC2)nc2c1c(=O)n(C)c(=O)n2C | 10% | 22 | 10% | 16µM* | 14% | ?
